The panel holds about 79,000 compounds, 15% with a hit somewhere; the sample as a whole holds those more often. The source made the active and inactive calls. Cut-off read from the data, not from the text of the source: active = growth inhibition above about 70%; inactive = the rest.
Legend:
[1] = NCI Yeast Anticancer Drug Screen. Data for the mec2-1 strain (AID 157); settings: S. cerevisiae mec2-1 strain, hits give high values
Outline: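 Each compound was tested on mec2-1 yeast, a strain altered in DNA damage repair or cell cycle control. Growth inhibition is reported relative to vehicle.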

[2] = NCI Yeast Anticancer Drug Screen. Data for the rad14 strain (AID 159);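 note: 0% = growth of vehicle-treated control cultures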; settings: S. cerevisiae rad14 strain growth inhibition, hits give high values
Outline: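 Vehicle-treated cultures served as the baseline for growth inhibition of a DNA repair-mutant yeast strain exposed to each compound.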

[3] = NCI Yeast Anticancer Drug Screen. Data for the sgs1 mgt1 strain (AID 161);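 note: 0% = growth of cultures given vehicle only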; settings: S. cerevisiae sgs1 mgt1 strain, hits give high values
Outline: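 Mutant yeast exposed to compound; growth scored against vehicle-only wells.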

[4] = NCI Yeast Anticancer Drug Screen. Data for the CLN2oe strain (AID 163);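 note: 0% = growth of vehicle-only control cultures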; settings: S. cerevisiae CLN2oe strain, hits give high values
Outline: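 First, the altered yeast strain was treated with each compound; second, its growth was measured; finally, inhibition was derived by comparison with vehicle controls.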

[5] = NCI Yeast Anticancer Drug Screen. Data for the cln2 rad14 strain (AID 165);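 note: 0% = growth equal to vehicle treated cultures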; settings: S. cerevisiae cln2 rad14 strain, hits give high values
Outline: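 Test compounds were added to cln2 rad14 yeast cultures; inhibition of growth was then determined by comparison with vehicle treatment.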

[6] = NCI Yeast Anticancer Drug Screen. Data for the bub3 strain (AID 167); settings: S. cerevisiae bub3 mutant strain, hits give high values
Outline: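 Inhibition values come from growth of compound-treated mutant yeast normalised to vehicle-treated controls.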

[7] = NCI Yeast Anticancer Drug Screen. Data for the wt2 strain (AID 169);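 note: 0% = growth of vehicle-treated yeast cultures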; settings: S. cerevisiae wt2 strain growth inhibition, hits give high values
Outline: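 The panel's yeast strains carry defined changes in DNA repair or cell cycle genes. Each strain is grown with compound, and growth loss is scored relative to vehicle.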

[8] = NCI Yeast Anticancer Drug Screen. Data for the mlh1 strain (AID 171);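 note: 0% = growth of vehicle-treated control cultures of the same strain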; settings: S. cerevisiae mlh1 strain growth inhibition, hits give high values
Outline: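 Inhibition values reflect reduced yeast growth in the presence of compound, referenced to vehicle controls, using a strain chosen for its alteration in DNA repair or cell cycle control.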

[9] = NCI Yeast Anticancer Drug Screen. Data for the sgs1 strain (AID 173);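 note: 0% = growth of vehicle-only control cultures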; settings: S. cerevisiae sgs1 mutant, hits give high values
Outline: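 Vehicle-treated cultures served as reference for growth inhibition of a yeast strain altered in DNA damage repair or cell cycle control after compound exposure.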

[10] = NCI Yeast Anticancer Drug Screen. Data for the mlh1 rad18 strain (AID 175); settings: S. cerevisiae mlh1 rad18 strain growth inhibition, hits give high values
Outline: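 Inhibition values reflect reduced growth of mutant yeast versus vehicle-treated controls following compound exposure; the mutations affect DNA damage repair.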

[11] = NCI Yeast Anticancer Drug Screen. Data for the rad18 strain (AID 177); settings: S. cerevisiae rad18 mutant growth inhibition, hits give high values
Outline: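 Steps: expose repair-mutant yeast to compound; measure growth; express as inhibition relative to vehicle control.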

[12] = NCI Yeast Anticancer Drug Screen. Data for the rad52 strain (AID 147);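 note: 0% = growth of vehicle-treated control cultures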; settings: S. cerevisiae rad52 mutant growth inhibition, hits give high values
Outline: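 Inhibition of yeast growth, referenced to vehicle controls, was the measured output for a strain with defective DNA damage repair.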

[13] = NCI Yeast Anticancer Drug Screen. Data for the wt1 strain (AID 149);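 note: 0% = growth of vehicle-treated wt1 cultures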; settings: S. cerevisiae wt1 strain (SPY 50644) growth inhibition, hits give high values
Outline: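 Vehicle-normalised growth inhibition; strain wt1; compound exposure.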

[14] = NCI Yeast Anticancer Drug Screen. Data for the rad50EPP+ strain (AID 151);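 note: 0% = growth of vehicle-treated control cultures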; settings: S. cerevisiae rad50 mutant strain, hits give high values
Outline: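 Genetically defined yeast (rad50EPP+, DNA damage repair alteration) is grown with compound, and inhibition of growth is expressed relative to vehicle-treated controls.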

[15] = NCI Yeast Anticancer Drug Screen. Data for the mgt1 strain (AID 153); settings: S. cerevisiae mgt1 mutant growth inhibition, hits give high values
Outline: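 In the mgt1 strain, test compounds were added and growth inhibition was determined relative to vehicle-treated controls.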

[16] = NCI Yeast Anticancer Drug Screen. Data for the rad50 strain (AID 155);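 note: 0% = growth of vehicle-only cultures of the same strain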; settings: S. cerevisiae rad50 strain growth inhibition, hits give high values
Outline: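 A DNA repair-deficient yeast mutant serves as the test organism; compound-induced growth inhibition is calculated against vehicle-treated cells.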

[17] = at 5.0 µM (retest, dose inferred, filed as 0.5)
[18] = at 50.0 µM (retest, dose inferred, filed as 5.0)

Measured: growth inhibition

Cc1ccc(S(=O)(=O)Oc2cc(Cl)c(Cl)cc2Cl)cc1
inactive: [1]; [17] -29% | [1]; at 11.0 µM -5% | [1]; at 33.0 µM -9% | [1]; [18] -17% | [1]; at 50.0 µM -21.8% | [1]; at 100.0 µM -6% | [2]; at 1.2 µM -4% | [2]; at 3.7 µM 4% | [2]; at 11.0 µM 2% | [2]; at 33.0 µM -7% | [2]; at 100.0 µM 2% | [3]; [17] 23% | [3]; [18] 25% | [3]; at 50.0 µM 7.65% | [4]; at 1.2 µM -2% | [4]; at 3.7 µM -6% | [4]; at 11.0 µM -10% | [4]; at 33.0 µM -18% | [4]; at 100.0 µM -18% | [5]; [17] 4% | [5]; [18] 3% | [5]; at 50.0 µM -9.8% | [6]; at 1.2 µM 1% | [6]; at 3.7 µM 3% | [6]; [17] 4% | [6]; at 11.0 µM 3% | [6]; at 33.0 µM -2% | [6]; [18] 40% | [6]; at 50.0 µM 10.2% | [6]; at 100.0 µM -4% | [7]; at 1.2 µM 1% | [7]; at 3.7 µM -9% | [7]; at 11.0 µM -14% | [7]; at 33.0 µM -9% | [7]; at 100.0 µM -8% | [8]; at 1.2 µM 1% | [8]; at 3.7 µM 1% | [8]; at 11.0 µM 2% | [8]; at 33.0 µM -6% | [8]; at 100.0 µM 8% | [9]; at 1.2 µM -19% | [9]; at 3.7 µM -14% | [9]; at 11.0 µM -18% | [9]; at 33.0 µM 0% | [9]; at 100.0 µM 12% | [10]; [17] 18% | [10]; [18] 53% | [10]; at 50.0 µM 2.3% | [11]; at 1.2 µM -5% | [11]; at 3.7 µM -2% | [11]; at 11.0 µM 1% | [11]; at 33.0 µM -3% | [11]; at 100.0 µM 11%

O=C([O][Sn]([O]C(=O)c1ccccc1)([c]1ccccc1)[c]1ccccc1)c1ccccc1
inactive: [12]; at 1.2 µM 23% | [12]; at 3.7 µM 21% | [12]; at 11.0 µM 22% | [12]; at 33.0 µM 46% | [13]; at 1.2 µM 0% | [13]; at 3.7 µM 4% | [13]; at 11.0 µM -4% | [13]; at 33.0 µM 9% | [14]; at 1.2 µM 30% | [14]; at 3.7 µM 18% | [14]; at 11.0 µM 24% | [14]; at 33.0 µM 21% | [14]; at 100.0 µM 18% | [15]; at 1.2 µM 1% | [15]; at 3.7 µM 14% | [15]; at 11.0 µM 20% | [15]; at 33.0 µM 43% | [16]; at 1.2 µM 20% | [16]; at 3.7 µM 30% | [16]; [17] 4% | [16]; at 11.0 µM 27% | [16]; at 33.0 µM 40% | [16]; [18] 26% | [16]; at 50.0 µM 68.5% | [1]; at 1.2 µM 21% | [1]; at 3.7 µM 16% | [1]; [17] 12% | [1]; at 11.0 µM 16% | [1]; at 33.0 µM 37% | [1]; [18] 52% | [2]; at 1.2 µM 32% | [2]; at 3.7 µM 23% | [2]; at 11.0 µM 30% | [2]; at 33.0 µM 35% | [3]; [17] -11% | [3]; at 50.0 µM 56.4% | [4]; at 1.2 µM 15% | [4]; at 3.7 µM 16% | [4]; at 11.0 µM 10% | [4]; at 33.0 µM 23% | [4]; at 100.0 µM 57% | [5]; [17] -1% | [5]; at 50.0 µM 60% | [6]; at 1.2 µM 8% | [6]; at 3.7 µM 2% | [6]; [17] -14% | [6]; at 11.0 µM 10% | [6]; at 33.0 µM 30% | [6]; at 50.0 µM 58.5% | [7]; at 1.2 µM 8% | [7]; at 3.7 µM 1% | [7]; at 11.0 µM 20% | [8]; at 1.2 µM 1% | [8]; at 3.7 µM 14% | [8]; at 11.0 µM 20% | [8]; at 33.0 µM 43% | [9]; at 1.2 µM 28% | [9]; at 3.7 µM 26% | [9]; at 11.0 µM 30% | [9]; at 33.0 µM 45% | [10]; [17] 11% | [10]; at 50.0 µM 50.1% | [11]; at 1.2 µM 0% | [11]; at 3.7 µM -4% | [11]; at 11.0 µM -2% | [11]; at 33.0 µM 43%
active: [12]; at 100.0 µM 81% | [13]; at 100.0 µM 78% | [15]; at 100.0 µM 86% | [16]; at 100.0 µM 88% | [1]; at 50.0 µM 76.8% | [1]; at 100.0 µM 87% | [2]; at 100.0 µM 82% | [3]; [18] 73% | [5]; [18] 77% | [6]; [18] 87% | [6]; at 100.0 µM 83% | [7]; at 33.0 µM 81% | [7]; at 100.0 µM 97% | [8]; at 100.0 µM 86% | [9]; at 100.0 µM 84% | [10]; [18] 76% | [11]; at 100.0 µM 88%
